Assay outcomes (PubChem)
The list is not random: actives were taken first. Their share in the collection is about 6.1%.
DRD3 agonist: qHTS of D3 Dopamine Receptor Agonist: qHTS; D(3) dopamine receptor (Homo sapiens), P35462; D3R DiscoveRx beta-arrestin cells, luminescence, 90 min; max activation, %; actives 0.58% (n = 410,000); AID 652048, 2013; in the data active = max activation above about 30%; also: 0% is about no effect
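Agonist mode: compounds and dopamine controls were applied to plated cells for 90 min at 37 degrees C after an overnight attachment at 1500 cells/well. Luminescent read-out followed 30 - 60 minutes at room temperature with DiscoveRx detection reagent.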
D1 potentiator: Potentiators of Human D1 Dopamine Receptor: qHTS; D(1A) dopamine receptor (Homo sapiens), P21728; HEK293 TREx D1 cells, calcium flux, dopamine EC20 potentiation; potentiation, % at 10 µM; actives 0.036% (n = 360,000); AID 504651, 2011; in the data active = potentiation above about 30%; also: 0% is about no effect
Target sequence (P21728 whole entry, looked up): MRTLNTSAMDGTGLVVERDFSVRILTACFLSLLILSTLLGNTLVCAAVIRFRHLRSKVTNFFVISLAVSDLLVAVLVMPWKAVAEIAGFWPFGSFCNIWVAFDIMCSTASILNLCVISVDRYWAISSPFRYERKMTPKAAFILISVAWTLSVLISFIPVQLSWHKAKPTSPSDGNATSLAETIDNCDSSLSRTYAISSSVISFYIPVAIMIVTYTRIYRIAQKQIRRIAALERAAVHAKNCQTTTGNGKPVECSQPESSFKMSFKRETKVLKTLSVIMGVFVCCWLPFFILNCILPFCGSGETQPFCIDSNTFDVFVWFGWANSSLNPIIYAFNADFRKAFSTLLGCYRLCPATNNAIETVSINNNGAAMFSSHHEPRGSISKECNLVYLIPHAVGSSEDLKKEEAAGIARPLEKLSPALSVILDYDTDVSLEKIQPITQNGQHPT
D1 agonist: Allosteric Agonists of the Human D1 Dopamine Receptor: qHTS | D(1A) dopamine receptor (Homo sapiens), P21728 | HEK293 T-REx D1 cells, calcium flux, agonist mode | actives 1% (n = 360,000) | activation, % at 2 µM | AID 504660, 2011; in the data active = activation above about 30%; also: 0% is about no effect
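Agonism was scored from calcium flux recorded over 180 s (1 read/s) after pintool compound addition, following a 10-cycle baseline. Cells were inducible force-coupled HEK293 TREx D1, plated overnight at 30 C and loaded with no-wash calcium dye.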
D1 antag: Antagonist of Human D 1 Dopamine Receptor: qHTS. activity change, negative = inhibition, % at 10 µM. actives 3.2% (n = 360,000). HEK293 TREx D1 cells, calcium flux, dopamine EC80; hits give low values. AID 504652, 2011; in the data active = activity change below about -30%; also: % is scaled to controls: 0 for no effect and ±100 for the full control effect
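After overnight tetracycline induction at 30 C, force-coupled D1 HEK293 cells took up a no-wash calcium dye at room temperature. Compounds were added and monitored 180 s, and the response to EC80 dopamine was then recorded.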
D3 antag: qHTS of D3 Dopamine Receptor Antagonist: qHTS. D3R cells, DiscoveRx beta-arrestin luminescence, antagonist mode; hits give low values. max response, negative = inhibition, %. actives 2.5% (n = 360,000). AID 652054, 2013; in the data active = max response below about -50%; inconclusive = no clear call, values can overlap the other calls; also: % is scaled to controls: 0 for no effect and ±100 for the full control effect
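Cells expressing the human receptor were seeded at 1500 cells/well, incubated overnight at 37 degrees C in 5% CO2, then exposed to library compounds with dopamine controls for 90 minutes at 37 degrees C before luminescent detection.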
Starred values were filed as active, the others as inactive; ? = inconclusive; . = no result given.

SMILES | DRD3 agonist | D1 potentiator | D1 agonist | D1 antag | D3 antag
CCN(CC(=O)Nc1c(F)cccc1F)C(=O)C1=COCCO1 | 4 | 0 | 3 | 17 | -7
N#C/C(=C\c1c(Cl)cccc1Cl)c1nc2ccccc2[nH]1 | -6 | -6 | 8 | -12 | -22
Cc1cc(C)nc(CCNC(=O)c2cc(COc3ccc(F)cc3Cl)on2)n1 | 22 | -4 | 6 | 3 | -4
O=C(COC(=O)C1CC1)Nc1ccc(Oc2ccccc2)cc1 | -4 | -7 | 4 | -35* | -23
COc1ccc(CCn2c(=O)c3cccnc3n(Cc3cccc([N+](=O)[O-])c3)c2=O)cc1OC | -5 | 3 | 6 | 2 | 0
Cc1ccc(-c2c(C(=O)N/N=C/c3ccc(OC(C)C)cc3)nnn2-c2nonc2N)cc1 | -1 | 26 | 55* | 55 | -10
CCCNC(=O)COC(=O)c1cccnc1Nc1ccccc1F | 2 | -4 | 0 | -32* | -13
CSc1ccc(/C=C/c2nc3ccccc3n2S(=O)(=O)c2cccc(Cl)c2)cc1 | 3 | -1 | 10 | -27 | .
CN1C(=O)C2(Nc3ccccc3-c3nc4ccccc4n32)c2ccccc21 (centres undefined) | -10 | 4 | 2 | -10 | -1
COC(=O)c1c(C)oc(C)c1S(=O)(=O)N1CCOCC1 | 1 | 1 | 1 | 2 | 16
CCC(c1nnnn1-c1ccc2c(c1)OCCO2)N1CCN(c2cccc(C)c2C)CC1 (centres undefined) | -4 | . | . | . | 1
CCCCNC(=O)C1C(c2ccc(OC)cc2)=Nc2ccccc2N1C(=O)Cc1cc(OC)cc(OC)c1 (centres undefined) | -11 | . | . | . | -10
Cc1ccc(S(=O)(=O)NCCc2cn3ccsc3n2)cc1 | 17 | 1 | 0 | -73* | .
Cc1ccn2c(CN3CCOCC3)c(-c3ccccc3)nc2c1 | 0 | -5 | 2 | -32* | 10
CCCCC(=O)NC(c1ccccc1)c1ccc2cccnc2c1O (centres undefined) | 3 | 0 | 20 | -7 | -12
COc1ccc(C(=O)NCc2ccc3c(c2)OCO3)c(OC)c1 | 3 | 0 | 6 | 5 | 24
CCOC(=O)C1(CC2CC2)CCN(Cc2ccc3cccc(F)c3n2)CC1 | -19 | -8 | 13 | -23 | -96*
CSc1ccc(CN2CCC(Cc3ccccc3)CC2)cc1 | -21 | -10 | 6 | 2 | -56*
CCC(C)NC(=O)c1ccccc1NC(=O)c1ccc(CSc2ccccc2)cc1 (centres undefined) | 4 | -4 | 36* | -4 | 6
CCOC(=O)c1sc(NC(=O)Nc2ccc(Cl)cc2)nc1C | 3 | -11 | 20 | -44* | 56
COc1ccc(/C=C/c2ccc3cccc(O)c3n2)cc1Br | -15 | -2 | 9 | 11 | ?
CC(=O)NC(C)(c1ccccc1)c1nc(-c2ccc(F)c(Cl)c2)cs1 (centres undefined) | 0 | . | . | . | -1
Cc1nnc(SCCn2c(N3CCC(C)CC3)nc3c2c(=O)[nH]c(=O)n3C)s1 | -13 | -9 | 1 | -60* | 7
Clc1ccc2nc(C3CCN(Cc4ccccc4)CC3)[nH]c2c1 | -32 | -10 | 3 | -14 | -87*
CCOC(=O)CCS(=O)(=O)c1nc(-c2ccccc2)cc(C(F)(F)F)n1 | -21 | -3 | 0 | -18 | -51*
SMILES | DRD3 agonist | D1 potentiator | D1 agonist | D1 antag | D3 antag
Cc1ccnn1CCC(=O)N1CCCC(N2CCN(c3cccc(Cl)c3)CC2)C1 (centres undefined) | -4 | -3 | 4 | 3 | -4
CC(C)N(C(=O)CSc1ccc(S(=O)(=O)N2CCCCC2)cn1)C(C)C | 10 | -4 | 0 | -5 | 8
O=C(COc1ccc2cc(Br)ccc2c1)N1CCOCC1 | 8 | . | . | . | 8
CCOC(=O)c1ccc(NC(=O)CCn2c(=O)c3cccn3c3ccccc32)cc1 | 2 | 24 | 86* | -16 | .
COc1ccccc1C(=O)Nc1ccc(-c2nnn(CC(=O)NCc3ccco3)n2)cc1 | 4 | -4 | 1 | -3 | -4
O=C(OC1CCOC1=O)c1ccccc1C(=O)c1ccc(Cl)c([N+](=O)[O-])c1 (centres undefined) | -11 | -3 | 1 | 3 | ?
C=C1CC2C(CCC3(C)C2CCC3(O)C(C)=O)C2(C)CCC(=O)C=C12 (centres undefined) | 13 | -2 | 4 | -51* | 0
COCCNC(=O)CCn1c(=O)c2cc(OC)c(OC)cc2n(CC(=O)Nc2ccc(F)c(Cl)c2)c1=O | -3 | 1 | -1 | 21 | .
C/C(=N/NC(=O)c1ccc(Br)o1)c1cccs1 | 3 | -2 | 0 | -5 | 0
CCSc1nc2ccccc2c(OCc2cc(C(=O)OC)ccc2OC)c1C(=O)OC | 2 | 1 | 40* | -62* | .
Cn1c2ccccc2c(=O)c2c(=O)n(C3CCCCC3)c(-c3ccco3)nc21 | -14 | -9 | 106* | -3 | -19
C/C=C(\C)C(=O)Nc1cccc(C2=NOC3(C2)C[C@H](C(N)=O)N(C(=O)c2cc([N+](=O)[O-])cc([N+](=O)[O-])c2)C3)c1 (some centres undefined) | 14 | -4 | 5 | -64* | -20
Cc1ccc(OCCCNCCO)c(Br)c1 | -2 | -7 | 9 | -2 | -60*
Cc1cc(C)c(OCCCCN(C)Cc2ccccc2)c(C)c1 | -22 | 3 | 11 | 9 | ?
COc1ccc(C(=O)Nc2ccnn2C2CCN(C(=O)c3cccnc3)CC2)cc1 | 1 | -13 | 2 | 10 | -5
COc1ccccc1N=Nc1c(O)[nH]c2ccc(Br)cc12 | 6 | -5 | 4 | -60* | -6
Oc1ccc(Cl)cc1/C=N/c1nccs1 | -11 | 1 | 3 | -12 | 11
CC(=O)N1CCN(CC(C)(C)NS(=O)(=O)c2ccccc2)CC1 | 5 | . | . | . | 0
Cc1ccc(C)c(N2CCN(C(=O)C3CCN(C(=O)c4cc5sccc5n4C)CC3)CC2)c1 | 16 | 1 | 6 | -65* | .
O=C(CCCN1CCC(n2c(=S)[nH]c3ccccc32)CC1)c1ccc(F)cc1 | -25 | . | . | . | .
CC(C)C(=O)Nc1cccc(C(=O)OCC(=O)c2ccc(Cl)cc2Cl)c1 | 31* | -4 | 2 | 4 | 44
